Measurements reported in PubChem BioAssay AID1159580 (chemical genetic matrix, 2015).
Where “and” joins values, the source holds several entries; their conditions need not be identical. Equal entries are not always repeated. Among all 5,500 compounds or so, about 2,000 (36%) were called active. About 18% were inconclusive and are not listed. Rule as the data show it: active = normalized growth mostly below about 0.91 (no sharp cut-off); inconclusive = no clear call, values can overlap the other calls; inactive = mostly above about 0.92. Some of the results follow.

Test: chemical genetic growth profiling, strain panel (AID 1159580);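 also: tested at 20 µM; growth read once vehicle control cultures reached saturation at 30 °C; 1 = growth at the plate median or of vehicle wells; lower values mean less growth of the strain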
Conditions: S. cerevisiae deletion strains, growth OD

Measured: normalized growth

COC(=O)CCC(C)C1CCC2C3CC[C@@H]4C[C@H](O)CC[C@]4(C)C3C[C@H](O)[C@]12C (stereo partly drawn)
active: locus YAL021C, strain ccr4, stronger effect = lower value 1.11 [resistant] | locus YBL061C, strain skt5, stronger effect = lower value 0.9 | locus YBR023C, strain chs3, stronger effect = lower value 0.909 | locus YDR137W, strain rgp1, stronger effect = lower value 0.754 | locus YDR159W, strain sac3, stronger effect = lower value 0.757 | locus YDR195W, strain ref2 0.802 | locus YDR392W, strain spt3, stronger effect = lower value 0.331 | locus YER155C, strain BEM2 (second series), stronger effect = lower value 0.746 | locus YGR229C, strain SMI1, stronger effect = lower value 0.709 | locus YHR013C, strain ard1, stronger effect = lower value 1.34 [resistant] | locus YHR079C, strain IRE1, stronger effect = lower value 0.826 | locus YHR142W, strain chs7, stronger effect = lower value 0.819 | locus YJL095W, strain BCK1 (second series), stronger effect = lower value 0.867 | locus YJL166W, strain qcr8, stronger effect = lower value 0.892
0.819 (inactive) and 0.826 (active): locus YJL095W, strain BCK1, stronger effect = lower value
0.923 (inactive) and 0.843 (active): locus YHR030C, strain SLT2, stronger effect = lower value
inactive: locus YAL013W, strain DEP1, stronger effect = lower value 0.983 | locus YAL026C, strain drs2, stronger effect = lower value 1 | locus YAL030W, strain snc1, stronger effect = lower value 0.987 | locus YBR009C, strain hhf1, stronger effect = lower value 0.925 | locus YBR021W, strain FUR4, stronger effect = lower value 1.01 | locus YBR171W, strain sec66, stronger effect = lower value 1.01 | locus YBR229C, strain ROT2, stronger effect = lower value 0.998 | locus YBR231C, strain swc5, stronger effect = lower value 0.978 | locus YBR279W, strain paf1, stronger effect = lower value 0.996 | locus YCL011C, strain gbp2, stronger effect = lower value 0.966 | locus YCL016C, strain dcc1, stronger effect = lower value 0.967 | locus YCL029C, strain bik1, stronger effect = lower value 1.01 | locus YCL061C, strain MRC1, stronger effect = lower value 0.992 | locus YCL069W, strain vba3, stronger effect = lower value 1.01 | locus YCR088W, strain abp1, stronger effect = lower value 1 | locus YDL005C, strain med2, stronger effect = lower value 0.983 | locus YDL035C, strain GPR1, stronger effect = lower value 0.989 | locus YDL040C, strain nat1, stronger effect = lower value 0.985 | locus YDL074C, strain BRE1, stronger effect = lower value 0.849 | locus YDL101C, strain DUN1, stronger effect = lower value 0.973 | locus YDL134C, strain PPH21, stronger effect = lower value 0.951 | locus YDL185W, strain tfp1, stronger effect = lower value 1.02 | locus YDL192W, strain arf1, stronger effect = lower value 0.922 | locus YDR001C, strain nth1, stronger effect = lower value 0.996 | locus YDR069C, strain doa4, stronger effect = lower value 1.04 | locus YDR101C, strain arx1, stronger effect = lower value 1 | locus YDR162C, strain NBP2, stronger effect = lower value 0.928 | locus YDR297W, strain sur2, stronger effect = lower value 0.986 | locus YDR318W, strain mcm21, stronger effect = lower value 0.993 | locus YDR334W, strain swr1, stronger effect = lower value 1.01 | locus YDR335W, strain msn5, stronger effect = lower value 0.975 | locus YDR388W, stronger effect = lower value 1.02 | locus YDR502C, strain sam2, stronger effect = lower value 1.02 | locus YEL003W, strain gim4, stronger effect = lower value 0.99 | locus YEL037C, strain rad23, stronger effect = lower value 1.01 | locus YEL061C, strain CIN8 (second series), stronger effect = lower value 0.999 | locus YEL061C, strain CIN8, stronger effect = lower value 0.975 | locus YER015W, strain faa2, stronger effect = lower value 1 | locus YER016W, strain bim1, stronger effect = lower value 0.962 | locus YER110C, stronger effect = lower value 1.02 | locus YER111C, strain swi4, stronger effect = lower value 0.996 | locus YER155C, strain BEM2, stronger effect = lower value 0.955 | locus YER167W, strain BCK2, stronger effect = lower value 1.01 | locus YFR010W, strain ubp6, stronger effect = lower value 1.04 | locus YGL078C, strain dbp3, stronger effect = lower value 1.02 | locus YGL086W, strain mad1, stronger effect = lower value 0.997 | locus YGL167C, strain pmr1, stronger effect = lower value 0.971 | locus YGL173C, strain kem1, stronger effect = lower value 0.992 | locus YGL227W, strain vid30, stronger effect = lower value 1 | locus YGL240W, strain doc1, stronger effect = lower value 0.928 | locus YGL248W, strain PDE1, stronger effect = lower value 0.95 | locus YGL253W, strain hxk2, stronger effect = lower value 0.985 | locus YGR135W, strain pre9, stronger effect = lower value 1.01 | locus YGR252W, strain gcn5, stronger effect = lower value 0.887 | locus YHR027C, strain rpn1, stronger effect = lower value 1 | locus YHR079C, strain IRE1 (second series), stronger effect = lower value 1 | locus YHR094C, strain hxt1, stronger effect = lower value 1.03 | locus YHR129C, strain ARP1, stronger effect = lower value 0.955 | locus YHR200W, strain rpn10, stronger effect = lower value 1.02 | locus YIL066C, strain RNR3, stronger effect = lower value 0.923 | locus YIL073C, strain SPO22, stronger effect = lower value 1.27 | locus YIL125W, strain kgd1, stronger effect = lower value 1.01 | locus YIR030C, strain dcg1, stronger effect = lower value 1.01 | locus YJL092W, strain hpr5, stronger effect = lower value 1 | locus YJL115W, strain asf1, stronger effect = lower value 1.01 | locus YJL129C, strain trk1, stronger effect = lower value 0.934 | locus YJL134W, strain LCB3, stronger effect = lower value 1.01 | locus YJL154C, strain vps35, stronger effect = lower value 1.01 | locus YJL164C, strain tpk1, stronger effect = lower value 0.957 | locus YJL168C, strain set2, stronger effect = lower value 1.01 | locus YJL187C, strain SWE1 (second series), stronger effect = lower value 0.979 | locus YJL187C, strain SWE1, stronger effect = lower value 0.995
